Measured values as given in the supplement of paper PMC10849652.
The full data set covers some 8,800 targets. This sample favours those with a hit. About 0.5% of all pairs of compound and target were hits.

Experiments:
Assay in all cases: log2 fold change, soluble protein after heating vs DMSO (PISA); higher = thermal stabilisation; K562 lysate, 10 uM; active = over 0.2 and 3.5 SD of the protein, either way, in both replicates (recomputed)
ibrutinib = compound: C=CC(=O)N1CCC[C@@H](n2nc(-c3ccc(Oc4ccccc4)cc3)c3c(N)ncnc32)C1 [ibrutinib]
Method in brief: (§1)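 Log-two fold change in thermal stability relative to solvent controls is reported from duplicates. For each sample, crude K562 extract from dounce-homogenised pellets in PBS pH 7.4 with 1 mM MgCl2, at 1 mg/mL protein, was treated with 10 μM compound for 30 min. Aliquots heated for 3 min across 48°C-58°C were pooled, brought to 0.5% NP-40 at 4°C and cleared at 21,000xg for 90 min. The supernatant was quantified by TMTpro 16plex LC-MS/MS with channel sums equalised.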

[1] = compound: CC(=O)c1cnc2ccc(-c3cc(Cl)c(O)c(Cl)c3)nc2c1N[C@H]1CC[C@H](CN(C)C)CC1
Method in brief: as §1

ralimetinib = compound: CC(C)(C)Cn1c(N)nc2ccc(-c3[nH]c(C(C)(C)C)nc3-c3ccc(F)cc3)nc21 [ralimetinib]
Method in brief: as §1

[2] = compound: CC(C)(O)CC(=O)NCCn1ccc2ncnc(Nc3ccc(Oc4cccc(C(F)(F)F)c4)c(Cl)c3)c21
Method in brief: as §1

[3] = compound: CC(C)C1=C2N=C(C=C(N2N=C1)NCC3=CC=CC=C3)NCCCCCCN
Method in brief: as §1

[4] = compound: CC1=C(C(CC(=O)N1)C2=CC=C(C=C2)C(F)(F)F)C(=O)NC3=C(C=C4C(=C3)C=NN4)F
Method in brief: as §1

[5] = compound: CC1=C(C2=C(C=C1)C(=O)C3=CC=CC=C3N2CCCN)C
Method in brief: as §1

[6] = compound: CC1=C(C=C(C=C1)NC(=O)C2=CC(=CC=C2)C(C)(C)C#N)NC3=CC4=C(C=C3)N=CN(C4=O)C
Method in brief: as §1

[7] = compound: CC1=C(C=C(C=C1)NC(=O)C2=CC(=CC=C2)N(C)C)NC(=O)C3=CC=C(C=C3)O
Method in brief: as §1

[8] = compound: CC1=CC=C(C=C1)SC2=C3C=C(SC3=CN=C2)C(=O)N
Method in brief: as §1

Measured: log2 fold change

NTMT1 (UniProt Q9BV86)
inactive: ibrutinib -0.025 | [1] 0.022 | ralimetinib -0.025 | [2] -0.018 | [3] 0 | [4] -0.005 | [5] -0.01 | [6] -0.008 | [7] 0.047 | [8] 0.01

NIFK (UniProt Q9BYG3)
inactive: ibrutinib 0.02 | [1] -0.039 | ralimetinib 0.022 | [2] 0.002 | [3] -0.001 | [4] 0.016 | [5] -0.035 | [6] -0.005 | [7] 0.016 | [8] 0.032

N4BP2 (UniProt Q86UW6)
inactive: ibrutinib 0.094 | [1] -0.041 | ralimetinib 0.038 | [2] -0.053 | [3] 0.047 | [4] 0.03 | [5] -0.011 | [6] -0.005 | [7] -0.034 | [8] -0.027

NCAPG (UniProt Q9BPX3)
Chain of UniProt Q9BPX3 (Q9BPX3 whole entry, looked up): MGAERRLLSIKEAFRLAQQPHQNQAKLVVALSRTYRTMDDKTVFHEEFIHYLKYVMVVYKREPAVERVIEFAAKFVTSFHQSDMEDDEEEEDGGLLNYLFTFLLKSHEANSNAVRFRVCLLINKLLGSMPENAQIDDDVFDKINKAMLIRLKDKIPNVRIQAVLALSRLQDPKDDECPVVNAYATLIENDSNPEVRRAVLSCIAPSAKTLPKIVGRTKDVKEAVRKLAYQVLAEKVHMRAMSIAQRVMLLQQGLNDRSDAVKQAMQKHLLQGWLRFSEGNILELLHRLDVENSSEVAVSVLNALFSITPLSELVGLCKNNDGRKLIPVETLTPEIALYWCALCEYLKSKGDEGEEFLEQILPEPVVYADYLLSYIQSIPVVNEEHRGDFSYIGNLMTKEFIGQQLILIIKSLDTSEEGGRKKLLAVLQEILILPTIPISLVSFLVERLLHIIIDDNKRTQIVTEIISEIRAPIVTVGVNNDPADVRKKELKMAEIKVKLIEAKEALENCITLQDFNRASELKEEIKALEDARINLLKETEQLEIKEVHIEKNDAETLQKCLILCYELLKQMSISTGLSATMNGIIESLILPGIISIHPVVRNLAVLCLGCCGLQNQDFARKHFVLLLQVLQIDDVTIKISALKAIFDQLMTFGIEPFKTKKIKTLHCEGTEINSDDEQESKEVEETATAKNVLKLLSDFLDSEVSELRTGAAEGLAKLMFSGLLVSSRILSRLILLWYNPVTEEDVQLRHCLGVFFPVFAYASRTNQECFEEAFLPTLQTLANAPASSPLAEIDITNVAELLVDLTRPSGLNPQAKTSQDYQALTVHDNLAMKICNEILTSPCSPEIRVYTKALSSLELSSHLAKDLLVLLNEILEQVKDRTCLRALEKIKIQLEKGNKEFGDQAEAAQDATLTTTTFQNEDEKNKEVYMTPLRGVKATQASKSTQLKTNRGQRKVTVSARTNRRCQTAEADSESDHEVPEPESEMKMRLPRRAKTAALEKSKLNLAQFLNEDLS
inactive: ibrutinib 0.006 | [1] 0.015 | ralimetinib 0.027 | [2] -0.015 | [3] -0.026 | [4] -0.009 | [5] -0.02 | [6] 0.014 | [7] 0.018 | [8] 0.024

NFKBIE (UniProt O00221)
inactive: ibrutinib -0.018 | [1] 0.054 | ralimetinib -0.008 | [2] -0.059 | [3] -0.05 | [4] 0.015 | [5] -0.044 | [6] 0.027 | [7] 0.05 | [8] 0.018

NOB1 (UniProt Q9ULX3)
inactive: ibrutinib -0.005 | [1] 0.018 | ralimetinib -0.028 | [2] 0.014 | [3] 0.013 | [4] -0.001 | [5] -0.046 | [6] 0.03 | [7] 0.019 | [8] 0.004

PAFAH1B3 (UniProt Q15102)
Chain of UniProt Q15102 (Q15102 whole entry, looked up): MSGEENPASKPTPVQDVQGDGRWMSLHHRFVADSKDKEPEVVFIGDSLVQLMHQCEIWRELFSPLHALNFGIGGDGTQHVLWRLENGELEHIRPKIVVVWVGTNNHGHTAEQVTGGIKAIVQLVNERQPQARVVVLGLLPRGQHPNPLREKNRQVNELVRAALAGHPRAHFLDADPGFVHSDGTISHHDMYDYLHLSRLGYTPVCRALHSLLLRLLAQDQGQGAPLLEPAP
inactive: ibrutinib 0.073 | [1] -0.004 | ralimetinib 0.003 | [2] -0.01 | [3] 0.015 | [4] -0.026 | [5] 0.014 | [6] -0.002 | [7] 0.02 | [8] 0.006

MTA3 (UniProt Q9BTC8)
Chain of UniProt Q9BTC8 (Q9BTC8 whole entry, looked up): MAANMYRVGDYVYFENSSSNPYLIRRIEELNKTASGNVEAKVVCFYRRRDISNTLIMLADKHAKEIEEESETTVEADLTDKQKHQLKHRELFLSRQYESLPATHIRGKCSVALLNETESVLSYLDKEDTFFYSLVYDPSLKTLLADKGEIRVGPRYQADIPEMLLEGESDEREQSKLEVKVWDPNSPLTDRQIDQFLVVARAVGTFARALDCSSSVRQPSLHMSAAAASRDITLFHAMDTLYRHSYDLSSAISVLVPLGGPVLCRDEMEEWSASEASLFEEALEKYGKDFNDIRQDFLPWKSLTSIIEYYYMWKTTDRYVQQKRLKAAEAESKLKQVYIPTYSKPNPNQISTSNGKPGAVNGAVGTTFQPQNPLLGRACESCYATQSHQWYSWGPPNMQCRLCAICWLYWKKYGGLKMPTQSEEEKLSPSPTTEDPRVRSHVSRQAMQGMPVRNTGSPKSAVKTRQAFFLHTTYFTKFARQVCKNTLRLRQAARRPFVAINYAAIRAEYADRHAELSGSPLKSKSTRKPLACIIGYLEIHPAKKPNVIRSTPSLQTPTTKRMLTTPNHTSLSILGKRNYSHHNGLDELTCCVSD
inactive: ibrutinib -0.048 | [1] -0.023 | ralimetinib 0.009 | [2] 0.062 | [3] 0.01 | [4] -0.047 | [5] 0.031 | [6] -0.053 | [7] -0.052 | [8] -0.018

NTPCR (UniProt Q9BSD7)
Chain of UniProt Q9BSD7 (Q9BSD7 whole entry, looked up): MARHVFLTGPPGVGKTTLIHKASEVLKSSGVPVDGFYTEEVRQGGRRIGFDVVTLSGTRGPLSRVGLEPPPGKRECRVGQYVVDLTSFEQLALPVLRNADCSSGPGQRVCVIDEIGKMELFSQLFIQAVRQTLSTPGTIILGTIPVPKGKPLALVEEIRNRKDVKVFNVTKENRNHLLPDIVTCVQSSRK
inactive: ibrutinib -0.004 | [1] 0.002 | ralimetinib 0.014 | [2] 0 | [3] 0.022 | [4] 0.018 | [5] 0.014 | [6] -0.002 | [7] 0.066 | [8] -0.001

MSH6 (UniProt P52701)
inactive: ibrutinib 0.001 | [1] 0.022 | ralimetinib 0.024 | [2] 0.003 | [3] 0.027 | [4] -0.01 | [5] -0.01 | [6] -0.002 | [7] 0.057 | [8] 0.003

OTUD7B (UniProt Q6GQQ9)
inactive: ibrutinib -0.008 | [1] 0.004 | ralimetinib 0.026 | [2] 0.005 | [3] -0.034 | [4] -0.011 | [5] -0.019 | [7] 0 | [8] 0.047
active: [6] 0.239

OLA1 (UniProt Q9NTK5)
inactive: ibrutinib 0.009 | [1] -0.002 | ralimetinib 0.015 | [2] 0.03 | [3] 0.02 | [4] -0.023 | [5] 0.023 | [6] -0.004 | [7] 0.029 | [8] 0.014

MRPL58 (UniProt Q14197)
inactive: ibrutinib 0.025 | [1] 0.032 | ralimetinib -0.022 | [2] 0.006 | [3] -0.013 | [4] 0.089 | [5] -0.034 | [6] -0.035 | [7] 0.032 | [8] 0.053

PBK (UniProt Q96KB5)
Chain of UniProt Q96KB5 (Q96KB5 whole entry, looked up): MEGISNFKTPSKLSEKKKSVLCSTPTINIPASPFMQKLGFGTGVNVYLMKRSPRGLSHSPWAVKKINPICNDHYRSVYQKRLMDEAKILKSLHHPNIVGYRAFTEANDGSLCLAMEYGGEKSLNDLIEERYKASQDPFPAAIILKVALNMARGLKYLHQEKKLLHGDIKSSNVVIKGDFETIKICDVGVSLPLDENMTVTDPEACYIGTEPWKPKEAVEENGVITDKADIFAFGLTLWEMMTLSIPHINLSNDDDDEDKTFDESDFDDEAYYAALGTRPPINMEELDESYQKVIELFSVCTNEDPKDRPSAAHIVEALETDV
inactive: ibrutinib 0.006 | [1] -0.007 | ralimetinib 0.005 | [2] -0.005 | [3] 0.029 | [4] -0.008 | [5] 0.015 | [6] 0.006 | [7] -0.013 | [8] 0.019

NRIP1 (UniProt P48552)
inactive: ibrutinib -0.018 | [1] -0.055 | ralimetinib -0.05 | [2] -0.165 | [3] -0.007 | [4] 0.093 | [5] -0.217 | [6] 0.175 | [7] -0.005 | [8] -0.102

NUSAP1 (UniProt Q9BXS6)
inactive: ibrutinib -0.003 | [1] -0.022 | ralimetinib 0.023 | [2] -0.014 | [3] -0.006 | [4] -0.02 | [5] -0.017 | [6] -0.004 | [7] 0.016 | [8] -0.023

NCKAP1L (UniProt P55160)
inactive: ibrutinib -0.18 | [1] 0.021 | ralimetinib 0.025 | [2] -0.04 | [3] -0.111 | [4] -0.051 | [5] -0.089 | [6] -0.012 | [7] 0.04 | [8] 0.025

OAT (UniProt P04181)
inactive: ibrutinib -0.007 | [1] 0.013 | ralimetinib 0.009 | [2] 0.002 | [3] 0 | [4] -0.045 | [5] -0.018 | [6] -0.006 | [7] 0.034 | [8] -0.009

NUCB2 (UniProt P80303)
Chain of UniProt P80303 (P80303 whole entry, looked up): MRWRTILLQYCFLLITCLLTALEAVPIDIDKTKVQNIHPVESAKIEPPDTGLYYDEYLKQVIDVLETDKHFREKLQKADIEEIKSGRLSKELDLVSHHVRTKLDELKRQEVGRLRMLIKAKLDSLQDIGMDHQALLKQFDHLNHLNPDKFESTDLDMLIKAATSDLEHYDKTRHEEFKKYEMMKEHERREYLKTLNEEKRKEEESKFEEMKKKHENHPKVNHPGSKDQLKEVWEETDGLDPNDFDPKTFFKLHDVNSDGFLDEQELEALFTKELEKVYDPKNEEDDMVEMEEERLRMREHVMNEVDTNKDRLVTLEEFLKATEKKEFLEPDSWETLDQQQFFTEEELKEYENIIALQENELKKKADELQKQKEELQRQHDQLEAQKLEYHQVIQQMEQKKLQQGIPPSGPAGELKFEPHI
inactive: ibrutinib 0.025 | [1] 0.002 | ralimetinib -0.023 | [2] 0.01 | [3] 0.009 | [4] 0.04 | [5] -0.006 | [6] 0 | [7] -0.015 | [8] -0.014

NUP133 (UniProt Q8WUM0)
Chain of UniProt Q8WUM0 (Q8WUM0 whole entry, looked up): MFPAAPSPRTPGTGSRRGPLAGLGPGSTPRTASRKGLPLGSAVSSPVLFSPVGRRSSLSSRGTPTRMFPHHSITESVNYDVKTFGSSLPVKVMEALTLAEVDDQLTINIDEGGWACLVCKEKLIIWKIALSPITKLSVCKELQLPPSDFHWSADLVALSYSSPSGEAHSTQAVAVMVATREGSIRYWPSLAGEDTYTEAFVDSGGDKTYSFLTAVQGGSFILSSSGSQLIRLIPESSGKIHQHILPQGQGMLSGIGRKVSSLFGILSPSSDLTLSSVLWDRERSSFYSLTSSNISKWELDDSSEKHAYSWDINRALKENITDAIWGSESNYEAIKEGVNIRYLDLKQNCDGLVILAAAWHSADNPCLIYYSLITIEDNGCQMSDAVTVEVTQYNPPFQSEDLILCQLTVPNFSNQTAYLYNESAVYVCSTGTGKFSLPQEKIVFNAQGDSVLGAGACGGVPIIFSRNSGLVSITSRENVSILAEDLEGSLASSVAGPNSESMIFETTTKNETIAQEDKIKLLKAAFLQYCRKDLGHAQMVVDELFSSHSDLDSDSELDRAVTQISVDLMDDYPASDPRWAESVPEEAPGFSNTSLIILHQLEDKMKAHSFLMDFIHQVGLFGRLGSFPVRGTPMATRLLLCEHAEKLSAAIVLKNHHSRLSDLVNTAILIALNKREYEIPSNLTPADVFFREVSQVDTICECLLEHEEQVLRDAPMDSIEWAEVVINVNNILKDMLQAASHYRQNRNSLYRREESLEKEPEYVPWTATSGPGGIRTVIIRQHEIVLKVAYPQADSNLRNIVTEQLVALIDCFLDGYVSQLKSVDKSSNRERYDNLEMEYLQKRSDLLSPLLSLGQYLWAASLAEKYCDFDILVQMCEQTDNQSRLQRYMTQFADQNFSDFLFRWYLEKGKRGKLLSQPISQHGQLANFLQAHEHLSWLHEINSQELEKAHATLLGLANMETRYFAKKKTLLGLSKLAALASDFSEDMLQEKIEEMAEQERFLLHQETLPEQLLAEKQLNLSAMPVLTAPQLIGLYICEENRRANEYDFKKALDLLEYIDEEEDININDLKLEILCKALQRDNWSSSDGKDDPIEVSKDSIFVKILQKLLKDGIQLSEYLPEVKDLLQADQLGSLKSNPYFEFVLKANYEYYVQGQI
inactive: ibrutinib 0.016 | [1] -0.015 | ralimetinib 0.006 | [2] 0.045 | [3] -0.01 | [4] 0.064 | [5] -0.02 | [6] 0.01 | [7] 0.009 | [8] -0.002

NOSIP (UniProt Q9Y314)
Chain of UniProt Q9Y314 (Q9Y314 whole entry, looked up): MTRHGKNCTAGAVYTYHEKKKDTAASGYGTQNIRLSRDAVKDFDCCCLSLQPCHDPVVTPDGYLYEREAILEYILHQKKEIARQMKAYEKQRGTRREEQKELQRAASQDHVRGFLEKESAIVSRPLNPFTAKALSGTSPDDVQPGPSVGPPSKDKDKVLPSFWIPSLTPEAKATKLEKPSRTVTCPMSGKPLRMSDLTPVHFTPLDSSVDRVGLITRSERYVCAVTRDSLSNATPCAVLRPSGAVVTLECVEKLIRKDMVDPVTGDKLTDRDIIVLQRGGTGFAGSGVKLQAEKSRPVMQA
inactive: ibrutinib 0.028 | [1] 0.037 | ralimetinib 0 | [2] 0.009 | [3] -0.014 | [4] -0.009 | [5] 0 | [6] 0.047 | [7] 0.027 | [8] -0.009

ORC3 isoform 2 (UniProt Q9UBD5)
inactive: ibrutinib -0.034 | [1] 0.007 | ralimetinib 0.034 | [2] -0.05 | [3] 0.008 | [4] 0.048 | [5] -0.036 | [6] 0.003 | [7] 0.029 | [8] -0.012

OSBP2 (UniProt Q969R2)
inactive: ibrutinib 0 | [1] 0.077 | ralimetinib 0.036 | [2] -0.103 | [3] -0.223 | [4] -0.006 | [5] 0.023 | [6] 0.051 | [7] -0.011 | [8] 0

MTCH2 (UniProt Q9Y6C9)
inactive: ibrutinib 0.008 | [1] -0.022 | ralimetinib 0.022 | [2] 0.023 | [3] 0.044 | [4] -0.019 | [5] -0.011 | [6] 0.043 | [7] -0.036 | [8] 0.031

NUP205 (UniProt Q92621)
inactive: ibrutinib 0.015 | [1] 0.026 | ralimetinib 0.026 | [2] -0.006 | [3] -0.036 | [4] 0.003 | [5] 0.022 | [6] 0.026 | [7] 0.017 | [8] 0.008

MRPS18A isoform 2 (UniProt Q9NVS2)
inactive: ibrutinib -0.015 | [1] 0.006 | ralimetinib -0.015 | [2] -0.002 | [3] -0.046 | [4] 0.034 | [5] -0.131 | [6] 0.016 | [7] 0.043 | [8] -0.003

MSI2 (UniProt Q96DH6)
Chain of UniProt Q96DH6 (Q96DH6 whole entry, looked up): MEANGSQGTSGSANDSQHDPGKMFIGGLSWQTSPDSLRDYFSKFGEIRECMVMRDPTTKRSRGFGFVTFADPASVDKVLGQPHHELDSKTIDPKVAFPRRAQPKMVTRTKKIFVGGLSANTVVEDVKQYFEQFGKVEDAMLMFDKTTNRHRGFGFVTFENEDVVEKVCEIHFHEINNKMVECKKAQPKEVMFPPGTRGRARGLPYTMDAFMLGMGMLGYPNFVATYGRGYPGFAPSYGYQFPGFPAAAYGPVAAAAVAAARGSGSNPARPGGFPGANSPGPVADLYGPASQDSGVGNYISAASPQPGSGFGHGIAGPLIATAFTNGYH
inactive: ibrutinib 0.044 | [1] -0.024 | ralimetinib 0.032 | [2] -0.039 | [3] 0.015 | [4] -0.029 | [5] 0.009 | [7] 0.03 | [8] 0.054
active: [6] -0.315

NADK2 (UniProt Q4G0N4)
Chain of UniProt Q4G0N4 (Q4G0N4 whole entry, looked up): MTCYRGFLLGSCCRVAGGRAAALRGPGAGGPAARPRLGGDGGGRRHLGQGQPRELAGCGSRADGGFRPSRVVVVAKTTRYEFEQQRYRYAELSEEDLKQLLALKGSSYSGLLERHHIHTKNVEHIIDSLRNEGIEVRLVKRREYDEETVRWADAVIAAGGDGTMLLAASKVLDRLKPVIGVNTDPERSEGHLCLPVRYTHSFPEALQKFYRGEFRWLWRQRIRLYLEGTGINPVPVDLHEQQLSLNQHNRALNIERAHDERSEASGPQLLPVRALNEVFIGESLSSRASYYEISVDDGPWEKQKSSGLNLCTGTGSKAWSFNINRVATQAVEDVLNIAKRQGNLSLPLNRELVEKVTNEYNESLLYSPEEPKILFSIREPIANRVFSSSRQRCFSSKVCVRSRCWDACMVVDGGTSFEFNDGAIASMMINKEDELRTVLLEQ
inactive: ibrutinib -0.017 | [1] -0.006 | ralimetinib 0.005 | [2] -0.03 | [3] -0.02 | [4] -0.007 | [5] 0.008 | [6] 0.024 | [7] 0.023 | [8] 0.042

MTOR (UniProt P42345)
inactive: ibrutinib -0.016 | [1] 0.001 | ralimetinib 0.018 | [2] -0.005 | [3] -0.043 | [4] 0.02 | [5] 0.019 | [6] 0.031 | [7] 0.058 | [8] -0.013

PANK1 (UniProt Q8TE04)
inactive: ibrutinib -0.031 | [1] -0.007 | ralimetinib 0.04 | [2] -0.003 | [3] -0.079 | [4] 0.045 | [5] -0.068 | [6] -0.035 | [7] -0.025 | [8] 0.064
